Screening data deposited in PubChem by National Center for Advancing Translational Sciences (NCATS).
Shown are actives, neighbours in structure and some others; about 11% of the full set was active somewhere.
Pf growth 96h – inhibits malaria parasite growth, 96 h. P. falciparum luciferase reporter growth, 96 h. Potency, µM (titrated, usually from 28.7 µM), usual class: inhibitors. actives 6.9% (n = 320,000). AID 504834
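P. falciparum expressing integrated firefly luciferase grown in erythrocytes (2% hematocrit, 0.05% parasitemia final) with compounds for 96 hours at 37 C, 5% CO2. Growth inhibition read as loss of luminescence after adding luciferase detection reagent.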
AMA1-RON2 inh – inhibitors of Plasmodium falciparum AMA1-RON2 interaction | AlphaScreen AMA1-biotinylated RON2 peptide binding | Potency, µM (titrated, usually from 58.2 µM), usual class: inhibitors | actives 0.2% (n = 360,000) | AID 720542; note: nearly all actives have a fitted effect of over 45% in size
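AMA1 (3D7) with his tag at 25 nM final met compounds first, then biotinylated RON2 peptide at 25 nM; detection used donor plus acceptor beads, 10 µg/mL apiece, read by AlphaScreen after 30 min at room temperature.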
Pf growth 48h – inhibits P. falciparum growth in the first generation, 48 h; P. falciparum luciferase growth in erythrocytes, 48 h; Potency, µM (top dose mostly 28.7 µM), hits mostly inhibitors; actives 5.9% (n = 310,000); AID 504832
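First compound was added to culture medium, then infected red cells at 0.1% parasitemia and 2% hematocrit (final). After incubation at 37 C under 5% CO2, luciferase detection reagent was dispensed and light output recorded.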
HCV inhibitor – HCV inhibition; Potency, µM (doses to about 41.8 µM), actives largely listed as inhibitors; Huh7.5.1 HCVcc-Cre infection, luciferase reporter, 44 h; actives 3.4% (n = 340,000); AID 651820
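A cell-based infection assay in which seeded cells (1,000 per well) receive test compound after 4 h, are inoculated with HCVcc-Cre at approximately 0.5 moi, and are incubated 44 h before luminescence detection.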
Large screens that a line does not name were inactive. Calls come from the whole dose curve; as a rule, active = well fitted curve in the direction sought with a large enough effect; inconclusive = small, poorly fitted or top-dose-only effect, or another doubt; inactive = no such curve, though single readings can be large; an effect the other way counts as inactive or inconclusive.

COc1cc(CN2CCC(CO)(Cc3cccc(C(F)(F)F)c3)CC2)ccc1F	Pf growth 96h 4.1µM, Pf growth 48h 6.6µM, HCV inhibitor inconclusive
NS(=O)(=O)c1ccc(CCNCc2ccccc2OCc2ccc(Cl)cc2)cc1	Pf growth 96h inconclusive, Pf growth 48h 10.4µM, HCV inhibitor 12.6µM
CCCC1(c2ccccc2)NC(=O)N(CC(=O)Nc2sc(-c3ccccc3)cc2C(=O)OCC)C1=O (stereo not given)	Pf growth 48h inconclusive (no result: Pf growth 96h)
COc1ccc(N/N=C(/Oc2ccc([N+](=O)[O-])cc2)C(C)=O)cc1	Pf growth 96h 11.7µM, Pf growth 48h inconclusive
Cc1ccc(F)cc1C(=O)N1CCCCC1c1cc(C(=O)Nc2cccc(C#N)c2)no1 (stereo not given)	none (no result: Pf growth 96h, Pf growth 48h, HCV inhibitor)
CCc1c(C(=O)Nc2ccc(OC)c(Cl)c2)[nH]c(C)c1C(C)=O	Pf growth 48h 12µM, HCV inhibitor inconclusive
CC(C)(C)OC(=O)N1CCC(c2c(C(=O)N3CCN(C(=O)c4ccco4)CC3)cnn2-c2ccc(F)cc2)CC1	Pf growth 48h inconclusive
Cc1ccc(NC2CCCN(C(=O)CCC(=O)c3ccccc3)C2)cc1C (stereo not given)	Pf growth 48h inconclusive
O=S(=O)(/C=C/C=C/S(=O)(=O)c1ccccc1)c1ccccc1	HCV inhibitor 8.9µM (no result: Pf growth 96h, Pf growth 48h)
CC(C)Oc1ccc(S(=O)(=O)N2CCOCC2)cc1NC(=O)CC1CCCC1	Pf growth 96h 8.3µM, Pf growth 48h 9.3µM
CCC(=O)c1ccc(OCc2cn(CC(=O)c3ccc(O)cc3)nn2)cc1	none (no result: Pf growth 96h, Pf growth 48h)
O=C1C(Cc2ccccc2)Nc2ncnc(N3CCc4ccccc4C3)c2N1Cc1ccccc1 (stereo not given)	none (no result: Pf growth 96h, Pf growth 48h)
CCN1CCN(c2nc(-c3ccccc3)c3ccccc3n2)CC1	HCV inhibitor inconclusive
O=C(NCc1ccccn1)c1cccc(S(=O)(=O)N2CCCCC2)c1	Pf growth 96h inconclusive
CCOC(=O)c1c(Nc2ccccc2OCCOC)n[nH]c1C	Pf growth 96h 9.3µM, Pf growth 48h inconclusive
Cc1ccccc1OCCNC(=O)CNC(=O)c1ccccc1O	none (no result: Pf growth 96h)
Cc1ccc2nc(-c3cccnc3)cc(C(=O)N3CCN(c4ccc([N+](=O)[O-])cc4)CC3)c2c1	Pf growth 48h 10µM, HCV inhibitor inconclusive
O=C1CNC(=O)/C(=C\c2ccccc2)N1	none
CN(C)N1C(N)=C(C#N)C(c2ccc(Cl)cc2)C2=C1CCCC2=O (stereo not given)	Pf growth 96h 0.74µM
O=C(N/N=C/c1ccc(F)cc1)c1c(O)c2ccccc2[nH]c1=O	none
COc1cc(C(=S)N2CCOCC2)ccc1OC(=O)c1ccc(Br)cc1	Pf growth 96h 5.22µM
O=S(=O)(c1ccc(Oc2ncnc3scc(-c4ccccc4)c23)cc1)N1CCOCC1	Pf growth 48h inconclusive, HCV inhibitor 10µM
Cc1cc(OCC(=O)Nc2ccccc2N2CCCCC2)ccc1C(C)C	Pf growth 96h 10.4µM, Pf growth 48h inconclusive, HCV inhibitor inconclusive
O=C(Nc1ccc2c(c1)OCCO2)c1cnn(-c2ccccc2)n1	none
CC(C)(C)C(=O)N1CCC2CC1c1cc(Cl)ccc12 (stereo not given)	none (no result: Pf growth 96h, Pf growth 48h)
CCN(CC)CCCn1c2c(c(SCC(=O)N3CCCc4ccccc43)nc1=O)CCC2	Pf growth 96h inconclusive
N#Cc1sc2nc3c(c(-c4ccco4)c2c1N)CCCC3	HCV inhibitor 7.9µM
Cc1cccc(OCC(=O)NCc2ccccc2)c1	Pf growth 96h 9.3µM
Cc1ccc2cc(C(c3nnnn3Cc3ccccc3)N3CCc4ccccc43)c(=O)[nH]c2c1C (stereo not given)	Pf growth 48h 10µM (no result: Pf growth 96h)
COc1ccccc1NS(=O)(=O)c1cc(NC(=O)c2ccccc2C)ccc1N1CCOCC1	none (no result: Pf growth 96h, Pf growth 48h)
CC(C)(C)OC(=O)[C@H](Cc1ccccc1)NC(=O)c1[nH]cnc1C(=O)Nc1ccc(Cl)cc1	Pf growth 96h inconclusive, Pf growth 48h inconclusive
O=C(NC1CC1)C1CCN(c2ncccn2)CC1	none
O=C(NCC1COc2ccccc2O1)c1cccc(S(=O)(=O)N2CCOCC2)c1 (stereo not given)	Pf growth 96h inconclusive
COc1ccccc1NC(=O)c1cccnc1	none
CCOC(=O)c1c(C)[nH]c(C(=O)CN2C(=O)NC3(CCCC3)C2=O)c1C	none
Cn1cc([C@]2(O)C(=O)Nc3ccc(OC(F)(F)F)cc32)c2ccccc21	none (no result: Pf growth 96h, Pf growth 48h, HCV inhibitor)
C=C(CC1([C@@H](NP(=O)(c2ccccc2)c2ccccc2)[C@H]2C[C@@H]2CCCC)CC1)c1ccccc1	Pf growth 96h 9.3µM, Pf growth 48h 5.9µM
COc1ccc(/C=C2\Sc3ccc(C(=O)NCCN4CCCCCC4)cc3N(C)C2=O)cc1	Pf growth 48h 3.29µM, HCV inhibitor inconclusive
COC(=O)c1ccccc1NCc1cc(=O)oc2cc(O)c(O)cc12	none
CCOC(=O)N1CCN(c2ccc(S(=O)(=O)N3CCC(C)CC3)cc2[N+](=O)[O-])CC1	Pf growth 96h 9.3µM, Pf growth 48h 10µM, HCV inhibitor inconclusive
Cc1cc(NC(=O)CCC(=O)N(c2ccccc2)C(C(=O)NCC2CCCO2)c2cccnc2)no1 (stereo not given)	Pf growth 96h 10µM
CCOC(=O)c1sc2ncn(/N=C/N(C)C)c(=O)c2c1C	HCV inhibitor inconclusive (no result: Pf growth 96h)
Cc1cccn2c(=O)c3cc(C(=O)NCc4ccco4)c(=N)n(C4CCCCC4)c3nc12	Pf growth 48h 9.3µM, HCV inhibitor inconclusive
O=C(Nc1cccc2ccccc12)c1ccc2sc([C@@H]3O[C@H](CO)[C@H](O)[C@H](O)[C@H]3O)nc2c1	none (no result: Pf growth 96h, Pf growth 48h, HCV inhibitor)
CCOC(=O)c1c(C)[nH]c(C)c1C(=O)CN1C(=O)NC2(CCCCCC2)C1=O	Pf growth 96h inconclusive, Pf growth 48h 6.6µM
Cn1c(CC(=O)Nc2ccccc2)c(Sc2ccccc2)c2ccccc21	Pf growth 96h 8.3µM, Pf growth 48h inconclusive
O=c1[nH]c(C2CCN(S(=O)(=O)c3ccc4c(c3)OCCO4)CC2)nc2c1nnn2Cc1ccccc1F	Pf growth 96h 13µM, Pf growth 48h inconclusive
Cc1ccc(C)c(N=Nc2nc3ccccc3n2C)c1	Pf growth 96h 0.47µM, AMA1-RON2 inh 11µM, Pf growth 48h 0.52µM, HCV inhibitor 14µM
CCn1c(SCC(=O)c2[nH]c(C)c(C(C)=O)c2C)nnc1-c1ccccc1	Pf growth 96h inconclusive, HCV inhibitor 5.6µM
COc1ccc(OC)c(-c2cc(C(=O)Nc3cc(C)n(Cc4ccc(Cl)cc4)n3)no2)c1	Pf growth 48h 2.1µM, HCV inhibitor 11µM
COc1ccc(-c2csc3ncnc(N4CCN(S(=O)(=O)c5ccc(C)cc5)CC4)c23)cc1	Pf growth 96h inconclusive, Pf growth 48h 12µM, HCV inhibitor 11µM
Cc1cc(NC(=O)C(C)SCC(=O)Nc2cc(C(F)(F)F)ccc2N2CCCCC2)no1 (stereo not given)	Pf growth 96h 12µM, Pf growth 48h inconclusive, HCV inhibitor inconclusive
CCN1CCN(CC(=O)c2c(C)n(C)c3ccc(OC)cc23)CC1	Pf growth 96h inconclusive
